Laboratory results published in ChEMBL document CHEMBL2218924, “A broad activity screen in support of a chemogenomic map for kinase signalling research and drug discovery” (Biochem J, 2013).

Experiments:
[1] = target: T1, Serine/threonine-protein kinase 17A (Homo sapiens) (UniProt Q9UEE5); conditions: at 10 µM
T1 sequence (whole entry): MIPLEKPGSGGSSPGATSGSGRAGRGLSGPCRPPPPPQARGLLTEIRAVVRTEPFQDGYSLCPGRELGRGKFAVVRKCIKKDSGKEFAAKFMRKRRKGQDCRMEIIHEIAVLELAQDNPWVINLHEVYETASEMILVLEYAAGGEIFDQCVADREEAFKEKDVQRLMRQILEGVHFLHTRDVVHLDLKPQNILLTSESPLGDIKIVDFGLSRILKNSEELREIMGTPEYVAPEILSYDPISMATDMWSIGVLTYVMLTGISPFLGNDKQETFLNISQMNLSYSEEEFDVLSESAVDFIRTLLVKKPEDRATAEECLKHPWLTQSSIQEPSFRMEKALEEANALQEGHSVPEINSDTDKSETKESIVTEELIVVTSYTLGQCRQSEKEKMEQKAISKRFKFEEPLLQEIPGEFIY

[2] = target: T2, Dual specificity tyrosine-phosphorylation-regulated kinase 2 (Homo sapiens) (UniProt Q92630); conditions: at 1 µM
T2 sequence (whole entry): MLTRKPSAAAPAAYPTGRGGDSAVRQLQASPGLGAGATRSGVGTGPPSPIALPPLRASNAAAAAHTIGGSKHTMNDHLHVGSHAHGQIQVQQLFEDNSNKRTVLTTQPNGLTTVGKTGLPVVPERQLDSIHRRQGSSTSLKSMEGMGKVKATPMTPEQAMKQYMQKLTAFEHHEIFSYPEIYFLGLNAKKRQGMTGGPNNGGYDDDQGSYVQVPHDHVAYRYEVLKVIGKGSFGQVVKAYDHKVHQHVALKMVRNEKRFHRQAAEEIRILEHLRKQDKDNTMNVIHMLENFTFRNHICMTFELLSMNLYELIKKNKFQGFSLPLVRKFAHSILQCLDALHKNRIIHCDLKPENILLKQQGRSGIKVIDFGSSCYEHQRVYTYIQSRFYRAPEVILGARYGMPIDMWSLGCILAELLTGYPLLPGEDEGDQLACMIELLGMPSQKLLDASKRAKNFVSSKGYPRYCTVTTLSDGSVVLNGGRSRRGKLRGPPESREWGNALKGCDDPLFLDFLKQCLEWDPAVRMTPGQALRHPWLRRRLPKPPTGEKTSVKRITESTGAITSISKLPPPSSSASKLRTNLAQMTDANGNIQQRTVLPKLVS

[3] = target: T2, Dual specificity tyrosine-phosphorylation-regulated kinase 2 (Homo sapiens); conditions: at 10 µM
[4] = target: Epidermal growth factor receptor (Homo sapiens) (UniProt P00533); conditions: at 1 µM
[5] = target: T3, Ephrin type-A receptor 1 (Homo sapiens) (UniProt P21709); conditions: at 1 µM
T3 sequence (whole entry): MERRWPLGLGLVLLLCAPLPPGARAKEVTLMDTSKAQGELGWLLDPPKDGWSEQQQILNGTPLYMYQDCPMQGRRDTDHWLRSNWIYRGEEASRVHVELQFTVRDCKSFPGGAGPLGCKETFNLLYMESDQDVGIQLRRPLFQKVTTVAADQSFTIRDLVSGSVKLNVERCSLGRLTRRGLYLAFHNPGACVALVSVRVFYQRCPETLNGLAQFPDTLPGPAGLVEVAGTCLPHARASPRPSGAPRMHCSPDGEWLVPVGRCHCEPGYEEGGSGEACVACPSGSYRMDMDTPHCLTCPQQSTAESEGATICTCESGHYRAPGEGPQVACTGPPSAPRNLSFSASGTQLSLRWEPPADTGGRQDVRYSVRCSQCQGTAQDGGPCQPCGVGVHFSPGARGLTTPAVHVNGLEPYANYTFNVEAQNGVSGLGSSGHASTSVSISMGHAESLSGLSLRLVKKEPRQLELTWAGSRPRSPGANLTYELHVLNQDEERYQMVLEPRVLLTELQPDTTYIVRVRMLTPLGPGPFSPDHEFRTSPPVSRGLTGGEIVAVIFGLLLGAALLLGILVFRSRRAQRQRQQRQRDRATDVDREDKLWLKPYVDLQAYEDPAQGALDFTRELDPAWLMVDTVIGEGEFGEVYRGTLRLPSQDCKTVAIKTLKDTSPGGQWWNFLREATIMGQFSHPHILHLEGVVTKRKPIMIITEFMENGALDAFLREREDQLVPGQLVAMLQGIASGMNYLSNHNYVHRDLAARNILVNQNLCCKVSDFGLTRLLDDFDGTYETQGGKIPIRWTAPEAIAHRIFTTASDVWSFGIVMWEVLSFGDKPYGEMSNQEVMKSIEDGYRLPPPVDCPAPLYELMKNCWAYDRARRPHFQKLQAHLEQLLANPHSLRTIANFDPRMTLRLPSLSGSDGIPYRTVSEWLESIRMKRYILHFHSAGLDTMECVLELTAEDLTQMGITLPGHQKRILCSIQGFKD

[6] = target: T3, Ephrin type-A receptor 1 (Homo sapiens); conditions: at 10 µM
[7] = target: Ephrin type-A receptor 2 (Homo sapiens) (UniProt P29317); conditions: at 1 µM
[8] = target: Ephrin type-A receptor 2 (Homo sapiens) (UniProt P29317); conditions: at 10 µM
[9] = target: T4, Ephrin type-A receptor 3 (Homo sapiens) (UniProt P29320); conditions: at 1 µM
T4 sequence (whole entry): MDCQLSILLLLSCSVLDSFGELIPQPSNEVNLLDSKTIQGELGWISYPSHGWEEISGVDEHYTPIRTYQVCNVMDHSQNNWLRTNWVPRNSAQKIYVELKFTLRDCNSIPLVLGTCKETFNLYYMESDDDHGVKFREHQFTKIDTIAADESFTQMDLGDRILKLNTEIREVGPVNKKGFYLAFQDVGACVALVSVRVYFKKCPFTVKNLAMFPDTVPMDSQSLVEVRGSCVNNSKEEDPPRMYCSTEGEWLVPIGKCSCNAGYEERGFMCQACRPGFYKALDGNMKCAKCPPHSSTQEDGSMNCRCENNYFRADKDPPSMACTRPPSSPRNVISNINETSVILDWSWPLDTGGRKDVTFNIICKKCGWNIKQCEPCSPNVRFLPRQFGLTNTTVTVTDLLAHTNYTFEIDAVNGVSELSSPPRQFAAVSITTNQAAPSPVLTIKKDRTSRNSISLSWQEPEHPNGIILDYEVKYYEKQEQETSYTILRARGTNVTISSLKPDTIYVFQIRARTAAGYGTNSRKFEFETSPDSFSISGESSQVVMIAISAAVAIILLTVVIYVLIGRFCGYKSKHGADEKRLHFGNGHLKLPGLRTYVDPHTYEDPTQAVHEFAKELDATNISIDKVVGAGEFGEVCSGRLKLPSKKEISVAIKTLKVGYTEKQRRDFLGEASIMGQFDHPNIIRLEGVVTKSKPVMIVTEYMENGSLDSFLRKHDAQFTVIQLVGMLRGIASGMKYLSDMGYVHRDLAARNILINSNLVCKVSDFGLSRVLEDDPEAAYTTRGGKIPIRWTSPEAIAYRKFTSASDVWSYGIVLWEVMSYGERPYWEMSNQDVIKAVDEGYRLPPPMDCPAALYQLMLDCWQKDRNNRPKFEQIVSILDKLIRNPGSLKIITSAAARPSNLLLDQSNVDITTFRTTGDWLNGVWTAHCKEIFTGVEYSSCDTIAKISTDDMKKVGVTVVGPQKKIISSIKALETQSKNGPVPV

[10] = target: T4, Ephrin type-A receptor 3 (Homo sapiens); conditions: at 10 µM
[11] = target: Ephrin type-A receptor 4 (Homo sapiens) (UniProt P54764); conditions: at 1 µM
[12] = target: Ephrin type-A receptor 4 (Homo sapiens) (UniProt P54764); conditions: at 10 µM
[13] = target: Ephrin type-A receptor 5 (Homo sapiens) (UniProt P54756); conditions: at 1 µM
[14] = target: Ephrin type-A receptor 5 (Homo sapiens) (UniProt P54756); conditions: at 10 µM
[15] = target: Ephrin type-A receptor 7 (Homo sapiens) (UniProt Q15375); conditions: at 1 µM
[16] = target: Ephrin type-A receptor 7 (Homo sapiens) (UniProt Q15375); conditions: at 10 µM
[17] = target: T5, Ephrin type-A receptor 8 (Homo sapiens) (UniProt P29322); conditions: at 1 µM
T5 sequence (whole entry): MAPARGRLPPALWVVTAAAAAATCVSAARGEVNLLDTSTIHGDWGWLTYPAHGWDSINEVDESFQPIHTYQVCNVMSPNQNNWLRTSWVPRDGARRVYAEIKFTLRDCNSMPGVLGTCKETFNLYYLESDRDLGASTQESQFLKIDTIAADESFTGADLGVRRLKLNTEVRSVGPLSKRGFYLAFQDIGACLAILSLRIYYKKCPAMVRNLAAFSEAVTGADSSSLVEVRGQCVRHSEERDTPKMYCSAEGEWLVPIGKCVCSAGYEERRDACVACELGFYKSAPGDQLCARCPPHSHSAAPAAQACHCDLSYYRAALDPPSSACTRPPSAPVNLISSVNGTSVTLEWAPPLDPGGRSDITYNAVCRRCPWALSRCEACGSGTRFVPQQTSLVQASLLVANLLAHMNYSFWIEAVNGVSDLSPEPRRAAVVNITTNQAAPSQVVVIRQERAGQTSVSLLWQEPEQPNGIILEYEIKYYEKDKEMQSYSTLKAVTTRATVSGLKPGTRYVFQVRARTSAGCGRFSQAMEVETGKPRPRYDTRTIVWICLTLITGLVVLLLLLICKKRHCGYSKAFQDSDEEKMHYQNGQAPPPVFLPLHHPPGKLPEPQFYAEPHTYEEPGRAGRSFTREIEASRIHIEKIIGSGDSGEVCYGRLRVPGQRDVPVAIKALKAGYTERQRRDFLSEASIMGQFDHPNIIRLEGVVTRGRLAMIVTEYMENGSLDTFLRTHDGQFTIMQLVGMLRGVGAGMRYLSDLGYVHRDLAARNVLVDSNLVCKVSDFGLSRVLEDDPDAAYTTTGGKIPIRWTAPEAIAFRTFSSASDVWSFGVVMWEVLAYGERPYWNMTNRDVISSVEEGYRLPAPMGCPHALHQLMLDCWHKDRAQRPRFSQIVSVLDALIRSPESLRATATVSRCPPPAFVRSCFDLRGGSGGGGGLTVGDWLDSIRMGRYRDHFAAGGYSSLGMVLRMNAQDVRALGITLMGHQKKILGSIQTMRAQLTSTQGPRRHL

[18] = target: T5, Ephrin type-A receptor 8 (Homo sapiens); conditions: at 10 µM
[19] = target: T6, Ephrin type-B receptor 1 (Homo sapiens) (UniProt P54762); conditions: at 1 µM
T6 sequence (whole entry): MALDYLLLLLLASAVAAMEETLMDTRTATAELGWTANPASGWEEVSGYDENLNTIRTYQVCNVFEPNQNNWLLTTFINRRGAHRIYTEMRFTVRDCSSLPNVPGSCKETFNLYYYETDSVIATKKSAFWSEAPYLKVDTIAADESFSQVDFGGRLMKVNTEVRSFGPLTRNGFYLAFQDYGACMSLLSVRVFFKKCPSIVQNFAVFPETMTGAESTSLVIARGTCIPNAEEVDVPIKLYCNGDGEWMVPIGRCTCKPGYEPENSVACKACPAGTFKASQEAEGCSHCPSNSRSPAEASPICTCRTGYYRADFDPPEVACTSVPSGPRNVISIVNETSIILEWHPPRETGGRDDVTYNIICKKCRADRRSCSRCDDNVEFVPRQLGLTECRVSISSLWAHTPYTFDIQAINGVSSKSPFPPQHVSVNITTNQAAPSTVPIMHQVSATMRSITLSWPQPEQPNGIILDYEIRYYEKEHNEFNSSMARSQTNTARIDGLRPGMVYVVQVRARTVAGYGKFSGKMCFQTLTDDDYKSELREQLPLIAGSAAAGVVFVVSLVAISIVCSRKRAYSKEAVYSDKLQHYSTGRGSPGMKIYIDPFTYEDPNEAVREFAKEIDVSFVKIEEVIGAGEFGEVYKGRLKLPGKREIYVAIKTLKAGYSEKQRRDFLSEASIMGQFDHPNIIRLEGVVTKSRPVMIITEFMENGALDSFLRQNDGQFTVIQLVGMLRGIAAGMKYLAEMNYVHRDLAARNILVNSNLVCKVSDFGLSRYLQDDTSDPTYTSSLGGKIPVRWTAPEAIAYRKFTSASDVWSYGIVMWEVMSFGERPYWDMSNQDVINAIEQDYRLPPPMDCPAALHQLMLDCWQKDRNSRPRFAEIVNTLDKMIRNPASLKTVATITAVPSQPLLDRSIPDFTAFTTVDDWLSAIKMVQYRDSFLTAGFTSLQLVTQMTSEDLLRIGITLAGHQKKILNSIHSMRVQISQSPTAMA

[20] = target: Epidermal growth factor receptor (Homo sapiens) (UniProt P00533); conditions: at 10 µM

Sequence of Ephrin type-A receptor 2 (Homo sapiens) (P29317 whole entry): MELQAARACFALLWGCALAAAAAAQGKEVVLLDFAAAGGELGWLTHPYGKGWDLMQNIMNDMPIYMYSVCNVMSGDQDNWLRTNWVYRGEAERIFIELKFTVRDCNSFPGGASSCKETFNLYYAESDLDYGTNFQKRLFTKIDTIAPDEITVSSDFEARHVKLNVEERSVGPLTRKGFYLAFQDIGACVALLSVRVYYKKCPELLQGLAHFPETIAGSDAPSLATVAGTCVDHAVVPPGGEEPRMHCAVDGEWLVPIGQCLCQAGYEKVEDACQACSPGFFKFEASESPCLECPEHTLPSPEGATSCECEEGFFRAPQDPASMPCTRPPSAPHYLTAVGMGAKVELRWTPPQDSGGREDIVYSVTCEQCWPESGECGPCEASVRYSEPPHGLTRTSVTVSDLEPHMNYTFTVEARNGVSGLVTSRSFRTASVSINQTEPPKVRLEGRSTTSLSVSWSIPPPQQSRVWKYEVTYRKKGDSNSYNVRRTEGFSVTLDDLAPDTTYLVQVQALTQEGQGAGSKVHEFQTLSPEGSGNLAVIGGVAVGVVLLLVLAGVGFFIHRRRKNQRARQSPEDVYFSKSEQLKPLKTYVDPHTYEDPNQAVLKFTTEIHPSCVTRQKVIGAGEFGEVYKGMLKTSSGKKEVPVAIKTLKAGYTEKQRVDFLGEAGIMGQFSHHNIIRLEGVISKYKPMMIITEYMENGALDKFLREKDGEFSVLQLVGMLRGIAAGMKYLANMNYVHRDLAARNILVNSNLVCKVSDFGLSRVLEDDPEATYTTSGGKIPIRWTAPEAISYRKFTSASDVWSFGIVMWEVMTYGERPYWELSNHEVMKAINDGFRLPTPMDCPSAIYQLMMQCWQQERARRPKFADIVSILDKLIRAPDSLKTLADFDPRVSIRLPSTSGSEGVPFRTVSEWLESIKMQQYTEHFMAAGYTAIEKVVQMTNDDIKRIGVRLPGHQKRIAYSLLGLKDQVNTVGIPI
Sequence of Epidermal growth factor receptor (Homo sapiens) (P00533 whole entry): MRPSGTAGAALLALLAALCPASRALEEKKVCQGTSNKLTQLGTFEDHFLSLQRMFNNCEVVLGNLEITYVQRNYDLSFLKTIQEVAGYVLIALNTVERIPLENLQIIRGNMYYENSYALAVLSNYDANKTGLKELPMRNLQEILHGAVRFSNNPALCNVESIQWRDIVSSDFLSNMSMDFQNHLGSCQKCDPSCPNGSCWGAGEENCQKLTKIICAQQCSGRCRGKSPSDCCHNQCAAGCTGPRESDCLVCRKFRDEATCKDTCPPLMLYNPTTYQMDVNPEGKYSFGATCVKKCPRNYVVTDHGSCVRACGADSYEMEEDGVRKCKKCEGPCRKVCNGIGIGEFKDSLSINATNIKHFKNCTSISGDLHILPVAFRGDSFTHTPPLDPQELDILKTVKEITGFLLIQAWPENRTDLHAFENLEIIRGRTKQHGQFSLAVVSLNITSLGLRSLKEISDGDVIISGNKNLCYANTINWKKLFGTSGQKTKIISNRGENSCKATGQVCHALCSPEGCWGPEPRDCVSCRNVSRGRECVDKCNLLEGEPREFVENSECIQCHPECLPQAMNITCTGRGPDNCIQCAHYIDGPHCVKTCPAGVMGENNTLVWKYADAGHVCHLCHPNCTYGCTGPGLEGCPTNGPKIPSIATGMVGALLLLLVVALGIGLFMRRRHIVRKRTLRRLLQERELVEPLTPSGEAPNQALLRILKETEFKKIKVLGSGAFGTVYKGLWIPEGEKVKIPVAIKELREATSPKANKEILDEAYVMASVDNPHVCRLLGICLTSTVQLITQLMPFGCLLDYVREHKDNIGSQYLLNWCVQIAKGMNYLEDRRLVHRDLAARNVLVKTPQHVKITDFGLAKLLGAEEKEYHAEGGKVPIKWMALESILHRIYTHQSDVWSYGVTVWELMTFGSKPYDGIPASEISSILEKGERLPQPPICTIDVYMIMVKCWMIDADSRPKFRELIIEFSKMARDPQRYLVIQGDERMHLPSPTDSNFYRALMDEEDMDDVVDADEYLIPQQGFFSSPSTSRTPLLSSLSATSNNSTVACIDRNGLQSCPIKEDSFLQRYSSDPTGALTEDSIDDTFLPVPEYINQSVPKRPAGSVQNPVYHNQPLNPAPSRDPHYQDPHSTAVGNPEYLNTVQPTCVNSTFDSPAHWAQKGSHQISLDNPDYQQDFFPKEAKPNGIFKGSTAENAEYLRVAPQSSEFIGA
Sequence of Ephrin type-A receptor 7 (Homo sapiens) (Q15375 28-998 limits assumed): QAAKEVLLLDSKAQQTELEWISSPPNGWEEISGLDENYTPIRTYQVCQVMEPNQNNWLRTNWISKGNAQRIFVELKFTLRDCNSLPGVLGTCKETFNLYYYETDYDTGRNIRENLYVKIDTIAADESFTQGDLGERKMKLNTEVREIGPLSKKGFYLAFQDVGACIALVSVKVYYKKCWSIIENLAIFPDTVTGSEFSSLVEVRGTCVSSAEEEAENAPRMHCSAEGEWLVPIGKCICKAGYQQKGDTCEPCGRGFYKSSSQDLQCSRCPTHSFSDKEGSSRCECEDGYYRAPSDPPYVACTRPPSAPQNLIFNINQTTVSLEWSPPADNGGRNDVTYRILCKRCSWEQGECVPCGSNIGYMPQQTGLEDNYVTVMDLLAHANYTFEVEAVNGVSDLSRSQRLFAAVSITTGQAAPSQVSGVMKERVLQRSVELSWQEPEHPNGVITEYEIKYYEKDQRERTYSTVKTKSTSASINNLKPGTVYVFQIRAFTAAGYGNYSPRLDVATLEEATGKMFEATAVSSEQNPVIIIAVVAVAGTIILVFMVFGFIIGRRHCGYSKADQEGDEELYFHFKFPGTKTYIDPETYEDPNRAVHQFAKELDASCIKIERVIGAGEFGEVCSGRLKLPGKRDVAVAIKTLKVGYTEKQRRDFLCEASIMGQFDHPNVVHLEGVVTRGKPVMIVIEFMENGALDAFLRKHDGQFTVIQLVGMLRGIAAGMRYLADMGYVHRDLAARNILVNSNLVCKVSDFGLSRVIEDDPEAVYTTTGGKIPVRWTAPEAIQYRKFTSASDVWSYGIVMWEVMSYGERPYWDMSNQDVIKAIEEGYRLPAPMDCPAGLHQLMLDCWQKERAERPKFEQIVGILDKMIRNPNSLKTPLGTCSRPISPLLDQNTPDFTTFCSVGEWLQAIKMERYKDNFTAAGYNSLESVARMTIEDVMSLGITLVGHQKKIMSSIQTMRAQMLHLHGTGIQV
Sequence of Ephrin type-A receptor 4 (Homo sapiens) (P54764 whole entry): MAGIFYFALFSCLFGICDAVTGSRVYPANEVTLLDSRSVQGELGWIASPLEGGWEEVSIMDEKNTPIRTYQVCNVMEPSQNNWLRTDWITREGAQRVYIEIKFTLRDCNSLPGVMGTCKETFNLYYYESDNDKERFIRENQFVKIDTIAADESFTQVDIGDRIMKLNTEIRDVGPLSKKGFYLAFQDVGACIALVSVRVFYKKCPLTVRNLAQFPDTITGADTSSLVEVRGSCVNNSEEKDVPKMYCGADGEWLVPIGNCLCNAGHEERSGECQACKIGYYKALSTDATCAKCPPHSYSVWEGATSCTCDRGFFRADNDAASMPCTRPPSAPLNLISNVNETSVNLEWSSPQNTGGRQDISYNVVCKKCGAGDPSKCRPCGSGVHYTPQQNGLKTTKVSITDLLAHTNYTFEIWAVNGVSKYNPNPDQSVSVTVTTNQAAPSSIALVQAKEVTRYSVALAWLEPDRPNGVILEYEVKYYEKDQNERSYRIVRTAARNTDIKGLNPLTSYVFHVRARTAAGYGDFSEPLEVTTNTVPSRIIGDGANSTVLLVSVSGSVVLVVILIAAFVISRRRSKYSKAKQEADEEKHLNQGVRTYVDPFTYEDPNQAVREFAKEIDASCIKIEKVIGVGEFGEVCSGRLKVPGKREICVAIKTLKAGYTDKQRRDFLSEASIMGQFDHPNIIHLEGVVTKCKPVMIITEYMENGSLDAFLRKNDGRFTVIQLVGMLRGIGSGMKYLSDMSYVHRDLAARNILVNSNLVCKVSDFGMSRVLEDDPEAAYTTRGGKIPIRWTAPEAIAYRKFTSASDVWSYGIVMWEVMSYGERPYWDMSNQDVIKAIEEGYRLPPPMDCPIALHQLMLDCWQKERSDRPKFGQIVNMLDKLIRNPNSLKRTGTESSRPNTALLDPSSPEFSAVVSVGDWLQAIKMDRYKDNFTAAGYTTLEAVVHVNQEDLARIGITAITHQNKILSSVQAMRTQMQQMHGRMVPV

| SMILES | residual activity [1] | residual activity [2] | residual activity [3] | residual activity [4] | residual activity [5] | residual activity [6] | residual activity [7] | residual activity [8] | residual activity [9] | residual activity [10] | residual activity [11] | residual activity [12] | residual activity [13] | residual activity [14] | residual activity [15] | residual activity [16] | residual activity [17] | residual activity [18] | residual activity [19] | residual activity [20] |
| --- | --- | --- | --- | --- | --- | --- | --- | --- | --- | --- | --- | --- | --- | --- | --- | --- | --- | --- | --- | --- |
| CO[C@@H]1[C@H](N(C)C(=O)c2ccccc2)C[C@H]2O[C@]1(C)n1c3ccccc3c3c4c(c5c6ccccc6n2c5c31)C(=O)NC4 | 9% | 90% | 88% | 101% | 87% | 81% | 97% | 95% | 97% | 99% | 103% | 90% | 97% | 86% | 94% | 70% | 94% | 97% |  |  |
| Cn1cnc2cc3c(Nc4cccc(Br)c4)ncnc3cc21 | 28% | 98% | 79% |  | 60% | 49% | 89% | 62% | 90% | 30% | 106% | 88% | 82% | 40% | 77% | 39% | 86% | 63% | 70% |  |
| NC(=O)c1ccc2[nH]c(-c3ccc(Oc4ccc(Cl)cc4)cc3)nc2c1 | 42% | 87% | 53% | 111% | 96% | 85% | 100% | 116% | 100% | 111% | 112% | 104% | 114% | 103% | 94% | 81% | 94% | 96% | 95% | 115% |
| CC(=O)O/N=C1\C(=C2\C(=O)Nc3cc(Br)ccc32)Nc2ccccc21 | 31% | 96% | 92% |  | 84% | 71% | 92% | 59% | 74% | 38% | 112% | 84% | 99% | 47% | 100% | 79% | 84% | 77% | 86% |  |
